Laboratory results reported in PubChem BioAssay AID1159580 (chemical genetic matrix, 2015).
“And” between values parts separate entries of the source, which are not always exact repeats. Equal values may be shown once. In all, about 5,500 compounds went through this assay and about 2,000 (36%) were called active. Inconclusive results (about 18%) are left out. No stated cut-off is given here; in the data, active means normalized growth mostly below about 0.91 (no sharp cut-off); inconclusive means no clear call, values can overlap the other calls; inactive means mostly above about 0.92. This is one part of the list.

Test: chemical genetic growth profiling, strain panel (AID 1159580);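 further: tested at 20 µM; growth read once vehicle control cultures reached saturation at 30 °C; 1 = growth at the plate median or of vehicle wells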
Settings: growth OD

Measured: normalized growth

NC(N)=NC(=O)c1nc(Cl)c(N)nc1N
active: S. cerevisiae deletion strains, locus YLR262C, strain YPT6, stronger effect = lower value 1.41 [resistant]
inactive: S. cerevisiae deletion strains, locus YKL009W, strain mrt4, stronger effect = lower value 1.03 | S. cerevisiae deletion strains, locus YKL068W, stronger effect = lower value 1 | S. cerevisiae deletion strains, locus YKL085W, strain MDH1 (second series), stronger effect = lower value 1.01 | S. cerevisiae deletion strains, locus YKL085W, strain MDH1, stronger effect = lower value 1.01 | S. cerevisiae deletion strains, locus YKL160W, strain elf1, stronger effect = lower value 1.02 | S. cerevisiae deletion strains, locus YKL190W, strain CNB1, stronger effect = lower value 0.994 | S. cerevisiae deletion strains, locus YKR001C, strain vps1, stronger effect = lower value 1.02 | S. cerevisiae deletion strains, locus YKR026C, strain gcn3, stronger effect = lower value 1.03 | S. cerevisiae deletion strains, locus YKR091W, strain srl3, stronger effect = lower value 1.03 | S. cerevisiae deletion strains, locus YLL001W, strain dnm1, stronger effect = lower value 1.02 | S. cerevisiae deletion strains, locus YLL026W, stronger effect = lower value 1.02 | S. cerevisiae deletion strains, locus YLL041C, strain sdh2, stronger effect = lower value 1 | S. cerevisiae deletion strains, locus YLR027C, strain aat2, stronger effect = lower value 1.02 | S. cerevisiae deletion strains, locus YLR039C, strain RIC1, stronger effect = lower value 1.31 | S. cerevisiae deletion strains, locus YLR058C, strain SHM2, stronger effect = lower value 1.01 | S. cerevisiae deletion strains, locus YLR102C, strain apc9, stronger effect = lower value 1 | S. cerevisiae deletion strains, locus YLR113W, strain HOG1, stronger effect = lower value 1.03 | S. cerevisiae deletion strains, locus YLR221C, strain rsa3, stronger effect = lower value 1.03 | S. cerevisiae deletion strains, locus YLR258W, strain gsy2, stronger effect = lower value 1.02 | S. cerevisiae deletion strains, locus YLR262C, strain YPT6 (second series), stronger effect = lower value 1.02 | S. cerevisiae deletion strains, locus YLR268W, strain sec22, stronger effect = lower value 1.05 | S. cerevisiae deletion strains, locus YLR320W, strain mms22, stronger effect = lower value 1.01 | S. cerevisiae deletion strains, locus YLR330W, strain CHS5, stronger effect = lower value 1.01 | S. cerevisiae deletion strains, locus YLR342W, strain FKS1 (second series), stronger effect = lower value 0.893 | S. cerevisiae deletion strains, locus YLR342W, strain FKS1, stronger effect = lower value 1.03 | S. cerevisiae deletion strains, locus YLR357W, strain rsc2, stronger effect = lower value 1.02 | S. cerevisiae deletion strains, locus YLR370C, strain arc18, stronger effect = lower value 1.01 | S. cerevisiae deletion strains, locus YLR371W, strain rom2, stronger effect = lower value 1.03 | S. cerevisiae deletion strains, locus YLR384C, strain iki3, stronger effect = lower value 1.03 | S. cerevisiae deletion strains, locus YLR418C, strain cdc73, stronger effect = lower value 0.94 | S. cerevisiae deletion strains, locus YML016C, strain PPZ1, stronger effect = lower value 1.01 | S. cerevisiae deletion strains, locus YML032C, strain rad52, stronger effect = lower value 1.01 | S. cerevisiae deletion strains, locus YML120C, strain ndi1, stronger effect = lower value 1.01 | S. cerevisiae deletion strains, locus YML124C, strain tub3, stronger effect = lower value 1.02 | S. cerevisiae deletion strains, locus YMR058W, strain fet3, stronger effect = lower value 1.01 | S. cerevisiae deletion strains, locus YMR078C, strain ctf18, stronger effect = lower value 1.02 | S. cerevisiae deletion strains, locus YMR125W, strain sto1, stronger effect = lower value 1.02 | S. cerevisiae deletion strains, locus YMR129W, stronger effect = lower value 1 | S. cerevisiae deletion strains, locus YMR205C, strain PFK2, stronger effect = lower value 1.02 | S. cerevisiae deletion strains, locus YMR223W, strain ubp8, stronger effect = lower value 1.01 | S. cerevisiae deletion strains, locus YMR231W, strain pep5, stronger effect = lower value 1.02 | S. cerevisiae deletion strains, locus YMR307W, strain GAS1, stronger effect = lower value 1.02 and 0.992 | S. cerevisiae deletion strains, locus YNL067W, strain RPL9B, stronger effect = lower value 1 | S. cerevisiae deletion strains, locus YNL071W, strain lat1, stronger effect = lower value 1.01 | S. cerevisiae deletion strains, locus YNL128W, strain TEP1, stronger effect = lower value 0.981 | S. cerevisiae deletion strains, locus YNL153C, strain GIM3, stronger effect = lower value 1 | S. cerevisiae deletion strains, locus YNL175C, strain NOP13, stronger effect = lower value 0.994 | S. cerevisiae deletion strains, locus YNL183C, strain NPR1, stronger effect = lower value 0.948 | S. cerevisiae deletion strains, locus YNL197C, strain WHI3, stronger effect = lower value 0.992 | S. cerevisiae deletion strains, locus YNL209W, strain ssb2, stronger effect = lower value 1 | S. cerevisiae deletion strains, locus YNL224C, strain SQS1, stronger effect = lower value 1 | S. cerevisiae deletion strains, locus YNL233W, strain BNI4, stronger effect = lower value 1 | S. cerevisiae deletion strains, locus YNL248C, strain rpa49, stronger effect = lower value 1.03 | S. cerevisiae deletion strains, locus YNL250W, strain rad50, stronger effect = lower value 1.02 | S. cerevisiae deletion strains, locus YNL271C, strain bni1, stronger effect = lower value 1.03 | S. cerevisiae deletion strains, locus YNL298W, strain CLA4, stronger effect = lower value 1.02 | S. cerevisiae deletion strains, locus YNL307C, strain MCK1, stronger effect = lower value 1.01 | S. cerevisiae deletion strains, locus YNL322C, strain KRE1 (second series), stronger effect = lower value 1.02 | S. cerevisiae deletion strains, locus YNL322C, strain KRE1, stronger effect = lower value 1.01 | S. cerevisiae deletion strains, locus YNR049C, strain mso1, stronger effect = lower value 1.02 | S. cerevisiae deletion strains, locus YNR052C, strain pop2, stronger effect = lower value 1.01 | S. cerevisiae deletion strains, locus YOL006C, strain TOP1, stronger effect = lower value 0.949 | S. cerevisiae deletion strains, locus YOL012C, strain htz1 1.27 | S. cerevisiae deletion strains, locus YOL147C, strain pex11, stronger effect = lower value 1.02 | S. cerevisiae deletion strains, locus YOR001W, strain rrp6, stronger effect = lower value 1.03 | S. cerevisiae deletion strains, locus YOR061W, strain CKA2, stronger effect = lower value 1.01 | S. cerevisiae deletion strains, locus YOR069W, strain VPS5, stronger effect = lower value 1 | S. cerevisiae deletion strains, locus YOR070C, strain gyp1, stronger effect = lower value 1.01 | S. cerevisiae deletion strains, locus YOR080W, strain dia2, stronger effect = lower value 1.04 | S. cerevisiae deletion strains, locus YOR083W, strain WHI5 (second series), stronger effect = lower value 1.01 | S. cerevisiae deletion strains, locus YOR083W, strain WHI5, stronger effect = lower value 1.04 | S. cerevisiae deletion strains, locus YOR106W, strain vam3, stronger effect = lower value 0.997 | S. cerevisiae deletion strains, locus YOR136W, strain idh2, stronger effect = lower value 1.04 | S. cerevisiae deletion strains, locus YOR144C, strain elg1, stronger effect = lower value 1.01 | S. cerevisiae deletion strains, locus YOR184W, strain ser1, stronger effect = lower value 1.05 | S. cerevisiae deletion strains, locus YOR231W, strain MKK1, stronger effect = lower value 0.998 | S. cerevisiae deletion strains, locus YOR265W, strain rbl2, stronger effect = lower value 1.02 | S. cerevisiae deletion strains, locus YOR270C, strain vph1, stronger effect = lower value 1.03 | S. cerevisiae deletion strains, locus YOR290C, strain snf2, stronger effect = lower value 0.985 | S. cerevisiae deletion strains, locus YOR316C, strain cot1, stronger effect = lower value 1.01 | S. cerevisiae deletion strains, locus YPL051W, strain arl3, stronger effect = lower value 1.03 | S. cerevisiae deletion strains, locus YPL078C, strain atp4, stronger effect = lower value 1.04 | S. cerevisiae deletion strains, locus YPL106C, strain sse1, stronger effect = lower value 1 | S. cerevisiae deletion strains, locus YPL240C, strain hsp82, stronger effect = lower value 1.02 | S. cerevisiae deletion strains, locus YPL241C, strain CIN2, stronger effect = lower value 0.998 and 0.996 | S. cerevisiae deletion strains, locus YPL256C, strain CLN2, stronger effect = lower value 1.01 | S. cerevisiae deletion strains, locus YPR119W, strain clb2, stronger effect = lower value 1.01 | S. cerevisiae deletion strains, locus YPR141C, strain kar3, stronger effect = lower value 1.01 | S. cerevisiae deletion strains, locus YPR163C, strain tif3, stronger effect = lower value 1.02 | S. cerevisiae deletion strains, locus YPR167C, strain met16, stronger effect = lower value 1.02 | S. cerevisiae deletion strains, strain wtn01, stronger effect = lower value 1.01 | S. cerevisiae strains, strain wild type, stronger effect = lower value 1
